Measured values reported in the supplement of paper PMC10127200.
Structures can show the parent of a compound that is named as a salt.

test system: FB; assay: Euclidean distance of Cell Painting phenotypic profile (signed KS, 77 features) to DMSO centroid (dimensionless distance); 5 or 10 uM (library dependent); higher = stronger phenotypic change vs DMSO (phenoactivity); conditions: 48 h
How it was run: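 Library compounds were applied at 10 or 5 uM, depending on the library, with 0.1% DMSO final, for 48 h to five cancer lines and a healthy fibroblast line. After staining, cells were imaged confocally at 20X across 9 fields per well, and Harmony extracted 77 features, each scored as a signed Kolmogorov-Smirnov statistic against vehicle wells on the same plate. Phenoactivity is the Euclidean distance between each profile and the median vehicle profile, with profiles first plate-position corrected, correlation-weighted and averaged over replicates at the top dose.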

Q: With `C/C=C(/C)C(=O)O[C@H]1[C@H](OC(C)=O)[C@@]2(CO)C(CC1(C)C)C1=CCC3[C@@]4(C)CCC(O[C@@H]5O[C@H](C(=O)O)[C@@H](O[C@@H]6O[C@H](CO)[C@@H](O)[C@H](O)[C@H]6O)[C@H](O)[C@H]5O[C@@H]5O[C@H](CO)[C@@H](O)[C@H](O)[C@H]5O)[C@](C)(CO)C4CC[C@@]3(C)[C@]1(C)C[C@H]2O.C/C=C(\C)C(=O)O[C@H]1[C@H](OC(C)=O)[C@@]2(CO)C(CC1(C)C)C1=CCC3[C@@]4(C)CCC(O[C@@H]5O[C@H](C(=O)O)[C@@H](O[C@@H]6O[C@H](CO)[C@@H](O)[C@H](O)[C@H]6O)[C@H](O)[C@H]5O[C@@H]5O[C@H](CO)[C@@H](O)[C@H](O)[C@H]5O)[C@](C)(CO)C4CC[C@@]3(C)[C@]1(C)C[C@H]2O` (stereo partly specified) [Escin] as the compound, how does the Euclidean distance read?
A: Its Euclidean distance is 1.18.

Q: With `OC(CNCC(O)C1CCc2cc(F)ccc2O1)C1CCc2cc(F)ccc2O1` (stereo unspecified) [Nebivolol] as the compound, how does the Euclidean distance read?
A: Its Euclidean distance is 1.65.

Q: With `COc1ccc(C[C@H](NC(=O)[C@H](C)NC(=O)CN2CCOCC2)C(=O)N[C@@H](Cc2ccccc2)C(=O)[C@@]2(C)CO2)cc1` as the compound, how does the Euclidean distance read?
A: The Euclidean distance was 5.13.

Q: For `CC(C)N(CCCNC(=O)Nc1ccc(C(C)(C)C)cc1)C[C@H]1O[C@@H](n2ccc3c(N)ncnc32)[C@H](O)[C@@H]1O`, which Euclidean distance is on record?
A: Its Euclidean distance is 1.18.

Q: With `O=C(Nc1ncc(SCCN2CCCC2)s1)[C@]1(c2ccc(S(=O)(=O)C3CC3)cc2)C[C@H]1C1CCCCC1` as the compound, how does the Euclidean distance read?
A: Its Euclidean distance is 3.03.

Q: `CCOC(=O)CC(=O)N1CCSC1COc1ccccc1OC` (stereo unspecified) [Moguisteine] was tested. Which Euclidean distance did it give?
A: The Euclidean distance was 0.84.

Q: With `COc1cc(N2CCC(N3CCN(C)CC3)CC2)ccc1Nc1ncc(Cl)c(Nc2ccccc2P(C)(C)=O)n1` as the compound, how does the Euclidean distance read?
A: Its Euclidean distance is 4.2.

Q: Which Euclidean distance does the source give for `CC(C)c1cc(C(C)C)c(CC(=O)NS(=O)(=O)Oc2c(C(C)C)cccc2C(C)C)c(C(C)C)c1` [Avasimibe] here?
A: The Euclidean distance was 0.86.

Q: How did the Euclidean distance turn out when `C#Cc1cccc(Nc2ncnc3cc(OCCOC)c(OCCO)cc23)c1` was run?
A: Its Euclidean distance is 2.87.

Q: Which Euclidean distance does the source give for `CC1(C)S[C@@H]2[C@H](NC(=O)C(c3ccccc3)S(=O)(=O)O)C(=O)N2[C@H]1C(=O)O` (stereo partly specified) [Sulbenicillin Sodium] here?
A: Its Euclidean distance is 1.28.

Q: `COc1cc2/c(=N/c3ccc(Br)cc3F)nc[nH]c2cc1OCC1CCN(C)CC1` [Vandetanib (ZD6474)] was tested. Which Euclidean distance did it give?
A: The Euclidean distance was 2.66.

Q: For `Cc1ccc(NC(=O)c2cccc(C(C)(C)C#N)c2)cc1Nc1ccc2ncn(C)c(=O)c2c1`, which Euclidean distance is on record?
A: The Euclidean distance was 3.42.

Q: With `C[C@]12CC[C@@H]3c4ccc(O)cc4C[C@@H](CCCCCCCCC[S+]([O-])CCCC(F)(F)C(F)(F)F)[C@H]3[C@@H]1CC[C@@H]2O` (stereo partly specified) [Fulvestrant] as the compound, how does the Euclidean distance read?
A: Its Euclidean distance is 1.18.

Q: For `CC[C@H](Nc1ncnc2[nH]cnc12)c1nc2cccc(F)c2c(=O)n1-c1ccccc1` [CAL-101 (Idelalisib. GS-1101)], which Euclidean distance is on record?
A: The Euclidean distance was 1.79.

Q: For `CCN1CCN(Cc2ccc(Nc3ncc(F)c(-c4cc(F)c5nc(C)n(C(C)C)c5c4)n3)nc2)CC1` [Abemaciclib], which Euclidean distance is on record?
A: Its Euclidean distance is 4.04.

Q: For `O=c1c(-n2ccnn2)c[nH]n1-c1cc(N2CCOCC2)ncn1` [Molidustat (BAY 85-3934)], which Euclidean distance is on record?
A: Its Euclidean distance is 1.09.

Q: How did the Euclidean distance turn out when `O=c1ccn([C@@H]2O[C@H](CO)[C@@H](O)[C@H]2O)c(=O)[nH]1` [Uridine] was run?
A: The Euclidean distance was 0.869.

Q: How did the Euclidean distance turn out when `CN1CCN(C2=Nc3cc(Cl)ccc3Nc3ccccc32)CC1` [Clozapine] was run?
A: Its Euclidean distance is 0.901.

Q: With `C[C@@H]1COCCN1c1cc(C2([S@](C)(=N)=O)CC2)nc(-c2cc[nH]c3nccc2-3)n1` as the compound, how does the Euclidean distance read?
A: The Euclidean distance was 3.12.

Q: Which Euclidean distance does the source give for `CCCC(=O)O[C@]1(C(=O)COC(C)=O)CC[C@H]2[C@@H]3C[C@H](F)C4=CC(=O)C=C[C@]4(C)[C@@]3(F)[C@@H](O)C[C@@]21C` [Difluprednate] here?
A: Its Euclidean distance is 1.74.

Q: For `CCCNCC(O)COc1ccccc1C(=O)CCc1ccccc1` (stereo unspecified) [Propafenone HCl], which Euclidean distance is on record?
A: The Euclidean distance was 1.36.

Q: With `CN1CCN(CC/C=C2/c3ccccc3Sc3ccc(S(=O)(=O)N(C)C)cc32)CC1` [Thiothixene] as the compound, how does the Euclidean distance read?
A: The Euclidean distance was 2.69.

Q: With `Cc1cn(-c2cc(NC(=O)c3ccc(C)c(Nc4nccc(-c5cccnc5)n4)c3)cc(C(F)(F)F)c2)cn1` [Nilotinib (AMN-107)] as the compound, how does the Euclidean distance read?
A: The Euclidean distance was 2.13.

Q: With `COc1ccc(-c2cc3c(C)nc(N)nc3n([C@H]3CC[C@H](OCCO)CC3)c2=O)cn1` as the compound, how does the Euclidean distance read?
A: The Euclidean distance was 4.31.

Q: For `C[C@]1(COc2ccc(N3CCC(Oc4ccc(OC(F)(F)F)cc4)CC3)cc2)Cn2cc([N+](=O)[O-])nc2O1` [Delamanid], which Euclidean distance is on record?
A: Its Euclidean distance is 0.823.

Q: For `Cc1cc2c(cc1CC(=O)c1sccc1S(=O)(=O)Nc1onc(C)c1Cl)OCO2` [Sitaxentan sodium], which Euclidean distance is on record?
A: Its Euclidean distance is 0.796.
